The values that follow come from PubChem BioAssay (NCATS).

SMILES strings stand for the structures. Results filed as inconclusive are left out. Active and inactive are the calls of the source. The call rests on the fitted dose curve; in most records, active means well fitted inhibition curve with a large enough effect; inconclusive means small, poorly fitted or top-dose-only effect; inactive means flat fitted curve, though single readings scatter.

Test in all cases: qHTS profiling for inhibitors of Plasmodium falciparum proliferation (AID 504749); further: nearly all actives have a fitted effect of over 60% in size
What all share (conditions): P. falciparum in erythrocytes, SYBR Green DNA, 72 h; series mostly up to 28.7 µM

For one experiment, the system named is CP203. The procedure, abridged:
(§1)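 Fluorescence of SYBR Green-bound parasite DNA, read at 485/535 nm, served as the growth measure. Infected erythrocytes were cultured with compound 72 h; artemisinin (0.29 uM) and DMSO wells defined the normalization range.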

A further experiment relates to CP211. The procedure, abridged: as §1
The test system of a further experiment is CP215. Put shortly: as §1
The test system of another experiment is CP217. The procedure, abridged: as §1
The next experiment deals with CP237. Put shortly: as §1
The subject of another experiment is CP238. The procedure, abridged:
as §1

A further experiment deals with CP247. Put shortly: as §1
The next experiment deals with CP250. Put shortly:
as §1

Another experiment deals with CP252. The procedure, abridged:
as §1

A further experiment concerns CP256. Put shortly: as §1
Potency means the concentration at half of the fitted maximal effect.

Turning to `CN/C(=C\[N+](=O)[O-])NCCSCc1csc(CN(C)C)n1`, the Potency entry with CP203, in the experiment on CP215, in the experiment with CP237, in the experiment with CP238, with CP247 and in the experiment on CP250 was “inactive” throughout. The compound was classed as inactive in the experiment with CP211, in the experiment on CP217, in the experiment with CP252 and in the experiment on CP256.

Regarding `C[C@@H]1O[C@@H](OC[C@H]2O[C@@H](Oc3c(-c4ccc(O)c(O)c4)oc4cc(O)cc(O)c4c3=O)[C@H](O)[C@@H](O)[C@@H]2O)[C@H](O)[C@H](O)[C@H]1O`, the Potency entry in the experiment with CP203, in the experiment with CP215, in the experiment on CP237, in the experiment with CP238, in the experiment with CP247 and with CP250 was “inactive” in each case. Besides, the call in the experiment on CP211, with CP217, in the experiment on CP252 and in the experiment on CP256 was inactive.

As for `O=C(O)CCC(=O)O`, the Potency result in the experiment on CP203, in the experiment on CP215, with CP237, in the experiment on CP238, in the experiment with CP247 and in the experiment on CP250 was “inactive” throughout. For the same compound, the outcome in the experiment with CP211, in the experiment with CP217, in the experiment with CP252 and in the experiment with CP256 was inactive.

For `CN1CCCN=C1COC(=O)C(O)(c1ccccc1)C1CCCCC1` (stereo unspecified), the Potency result in the experiment with CP203, in the experiment with CP215, with CP237, with CP238, with CP247 and in the experiment on CP250 was “inactive” in each case. Also, the outcome in the experiment on CP211, with CP217, with CP252 and with CP256 was inactive.

`Cc1c(N(C)C)c(=O)n(-c2ccccc2)n1C`: the Potency entry in the experiment on CP203, in the experiment with CP215, with CP237, with CP238, in the experiment on CP247 and in the experiment on CP250 was “inactive” each time. Further, the result in the experiment on CP211, in the experiment on CP217, in the experiment with CP252 and with CP256 was inactive.

With `COC(=O)c1ccc(O)cc1`, the Potency entry in the experiment with CP203, with CP215, in the experiment on CP237, in the experiment with CP238, in the experiment on CP247 and in the experiment on CP250 was “inactive” each time. In addition, the compound was classed as inactive with CP211, in the experiment on CP217, with CP252 and with CP256.

For `CCc1nnc(NS(=O)(=O)c2ccc(N)cc2)s1`, the Potency result in the experiment with CP203, with CP215, in the experiment with CP237, with CP238, in the experiment with CP247 and with CP250 was “inactive” throughout. The outcome with CP211, in the experiment with CP217, with CP252 and in the experiment with CP256 was inactive.

As for `CC(C)c1cc2c(cc1S(=O)(=O)O)[C@@]1(C)CCC[C@@](C)(C(=O)O)[C@@H]1CC2`, the Potency entry in the experiment with CP203, with CP215, in the experiment on CP237, in the experiment with CP238 and in the experiment on CP250 was “inactive” in each case. Besides, the compound was called inactive in the experiment with CP211, with CP217, in the experiment on CP252 and with CP256.

Consider `O=C(O)CNC(=O)c1ccccc1I`, for which the Potency result with CP203, in the experiment with CP215, in the experiment on CP237, in the experiment with CP238, with CP247 and in the experiment with CP250 was “inactive” each time. The call in the experiment with CP211, in the experiment on CP217, in the experiment with CP252 and with CP256 was inactive.

Turning to `CCN(CC)CCOC(=O)C(c1ccccc1)c1ccccc1`, the Potency result with CP203, in the experiment on CP215, in the experiment on CP237, in the experiment with CP238, in the experiment with CP247 and in the experiment on CP250 was “inactive” in each case. Further, the result in the experiment with CP211, in the experiment with CP217, with CP252 and in the experiment with CP256 was inactive.

With `CCS(=O)(=O)CCn1c([N+](=O)[O-])cnc1C`, the Potency entry in the experiment with CP203, in the experiment with CP215, in the experiment on CP237, in the experiment on CP238, in the experiment with CP247 and with CP250 was “inactive” throughout. Further, the compound was classed as inactive in the experiment on CP211, in the experiment on CP217, with CP252 and in the experiment with CP256.

For `CC(C)(C)C(=O)OCOC(=O)[C@@H]1N2C(=O)[C@@H](NC(=O)[C@H](N)c3ccccc3)[C@H]2SC1(C)C`, the Potency entry in the experiment on CP203, with CP215, in the experiment on CP237, in the experiment with CP238, with CP247 and in the experiment on CP250 was “inactive” in each case. For the same compound, the compound was called inactive in the experiment with CP211, in the experiment on CP217, in the experiment with CP252 and in the experiment on CP256.

Regarding `CC(=O)NS(=O)(=O)c1ccc(N)cc1`, the Potency result in the experiment with CP203, with CP215, in the experiment on CP237, with CP238, in the experiment with CP247 and in the experiment on CP250 was “inactive” throughout. The call in the experiment on CP211, with CP217, with CP252 and in the experiment on CP256 was inactive.

In the case of `Cc1c(NC(C)C)c(=O)n(-c2ccccc2)n1C`, the Potency entry with CP203, in the experiment with CP215, in the experiment with CP237, in the experiment with CP238, in the experiment on CP247 and in the experiment with CP250 was “inactive” throughout. Moreover, the compound was called inactive in the experiment with CP211, in the experiment with CP217, with CP252 and with CP256.

As to `CC(=O)OCC(COC(C)=O)OC(C)=O`, the Potency entry in the experiment on CP203, with CP215, in the experiment with CP237, in the experiment with CP238, in the experiment on CP247 and in the experiment with CP250 was “inactive” each time. Further, the compound was classed as inactive in the experiment with CP211, in the experiment with CP217, in the experiment on CP252 and with CP256.

Consider `Nc1ncnc(Nc2ccccc2)n1`, for which the Potency entry in the experiment with CP203, in the experiment on CP215, with CP237, with CP238 and in the experiment with CP247 was “inactive” throughout. Moreover, the compound was classed as inactive in the experiment on CP211, with CP217, in the experiment with CP252 and with CP256.

As to `NC(=O)NS(=O)(=O)c1ccc(N)cc1`, the Potency result in the experiment with CP203, with CP215, in the experiment with CP237, with CP238, in the experiment on CP247 and in the experiment on CP250 was “inactive” in each case. Besides, the compound was classed as inactive in the experiment with CP211, in the experiment on CP217, with CP252 and in the experiment on CP256.

Turning to `NNc1nnc(NN)c2ccccc12`, the Potency entry in the experiment with CP203, in the experiment on CP237, with CP238, in the experiment on CP247 and in the experiment on CP250 was “inactive” each time. Also, the compound was called inactive with CP211, with CP217, with CP252 and in the experiment with CP256.

As for `Cc1[nH]c(C)c(Cl)c(=O)c1Cl`, the Potency result in the experiment on CP203, in the experiment with CP215, in the experiment on CP238 and with CP247 was “inactive” throughout. The call in the experiment with CP217 and in the experiment on CP252 was inactive. Moreover, the Potency in the experiment with CP237 is 8910 nM (active).

As for `CCN(CC)CC1CCCCN1CC(=O)N1c2ccccc2C(=O)Nc2cccnc21` (stereo unspecified), the Potency entry in the experiment with CP203, with CP215, in the experiment on CP237, in the experiment with CP238, with CP247 and in the experiment on CP250 was “inactive” in each case. For the same compound, the result in the experiment on CP217, in the experiment on CP252 and in the experiment with CP256 was inactive.

On to `Nc1ccc(C(=O)Oc2ccccc2)c(O)c1`, for which the Potency entry with CP203, in the experiment with CP237, with CP238, in the experiment with CP247 and with CP250 was “inactive” in each case. Besides, the result with CP211, with CP217, in the experiment on CP252 and in the experiment with CP256 was inactive.

For `CCCCCCCCCCOc1cc2c(=O)c(C(=O)OCC)c[nH]c2cc1OCC`, the call with CP217 was inactive. Further, the Potency is 3.5 nM (active) with CP237, 2.8 nM (active) in the experiment on CP238, 0.3 nM (active) in the experiment on CP247 and 0.0708 nM (active) with CP250.

For the compound `Cc1cc(C)c(NC(=O)CN(CC(=O)O)CC(=O)O)c(C)c1Br`, the Potency result in the experiment on CP203, with CP215 and in the experiment on CP237 was “inactive” throughout. For the same compound, the compound was classed as inactive in the experiment with CP211.
